Rows were chosen to be rich in hits. Some 19% of all compounds tested hit in one or more screens of this group.
HT1080 IDH1KD tx: kills HT-1080 cells with IDH1 knockdown. HT-1080 IDH1 knockdown viability, ATP luminescence, 48 h. Potency, µM (highest dose often 46.1 µM), for inactives: at the highest dose activity, negative = toxicity, actives largely listed as cytotoxic. 360,000 compounds, 2% hits;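 also: potency is read from the fitted curve at half-maximal effect; 0% = DMSO wells and -100% = cell-free medium wells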
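Knockdown cells (IDH1KD HT-1080) received compounds 2 h after plating at 750 cells/well and were kept 48 h at 37 °C in 5% FBS RPMI. A CellTiter-Glo luminescence read gave % activity for curve fitting.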
IL1B secr inh: blocks inflammasome-driven IL-1 beta release. THP-1 LPS/ATP IL-1B secretion, AlphaLISA, 16 h; stronger effect = lower value. activity change, % at 57.5 µM. 360,000 compounds, 4.7% hits; in the data active = activity change below about -50%; inconclusive = mostly about -30% to -49%
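THP-1 cells pretreated 1 hr with compounds (up to 57.5 uM final), then stimulated with LPS (250 ng/mL final) plus ATP (1.25 mM final); secreted IL-1B measured by AlphaLISA after 16 hr, decreased signal indicating inhibition.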
TDP1 cell noCPT: qHTS for Inhibitors of human tyrosyl-DNA phosphodiesterase 1 (TDP1): qHTS in cells in absence of CPT; Potency, µM (highest dose often 46.2 µM), for inactives: at the top dose activity change, negative = growth inhibition, hits mostly inhibitors; 420,000 compounds, 15% hits; DT40 Tdp1-/- hTDP1 cells, no CPT, ATP luminescence, 48 h; also: potency is read from the fitted curve at half-maximal effect; nearly all actives have a fitted effect of over 55% in size
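Camptothecin absent (DMSO only). Human TDP1-complemented DT40 knockout cells, 400 cells/well, 37 °C for minimum 48 hr; ATP measured via CellTiter-Glo, 30 min dark incubation, luminescence.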
DT40 TDP1 CPT: DT40-hTDP1 cell growth loss with CPT; chicken DT40 Tdp1-/-;hTDP1 cells + 20 nM CPT, ATP luminescence, 48 h; Potency, µM (doses to about 46.2 µM), for inactives: top-dose activity change, negative = growth inhibition, hits mostly inhibitors; 420,000 compounds, 12% hits; also: potency is read from the fitted curve at half-maximal effect; nearly all actives have a fitted effect of over 55% in size
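Chicken DT40 Tdp1-/- cells complemented with human TDP1, 400 cells/well, exposed to compounds plus 20 nM camptothecin for at least 48 h at 37 C; viability read as ATP content by CellTiter-Glo luminescence.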
HT1080NT lethal: kills 2HG-producing HT-1080-NT fibrosarcoma cells; HT-1080-NT fibrosarcoma viability, CellTiter-Glo ATP luminescence, 48 h; Potency, µM (top dose mostly 46.1 µM), without a hit: top-dose activity, negative = less viability, hits mostly cytotoxic; 360,000 compounds, 1.6% hits; AID 686970;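 also: NT is the 2HG producing partner of a matched IDH1 knockdown line; potency is read from the fitted curve at half-maximal effect; 0% = DMSO-treated cells and -100% = media-only wells without cells; nearly all actives have a fitted effect of over 55% in size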
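Read-out is CellTiter-Glo luminescence after 10 minutes at room temperature, following 48 hours' compound treatment of HT-1080-NT cells (750 cells/well, RPMI, 5% FBS, 37 degrees C).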
Starred values were filed as active, the others as inactive. Unless noted, calls follow the shape of the dose curve; as a rule, active = well fitted curve in the direction sought with a large enough effect; inconclusive = small, poorly fitted or top-dose-only effect, or another doubt; inactive = no such curve, though single readings can be large; an effect the other way counts as inactive or inconclusive. Unless noted, % is scaled to controls: 0 for no effect and ±100 for the full control effect.

What do the screens show for `O=S(=O)(Cc1ccccc1)NCC1CCCN(Cc2ccc(F)c(F)c2)C1` (stereo unspecified)?
HT1080 IDH1KD tx: -23%; IL1B secr inh: 31; TDP1 cell noCPT: -18%; DT40 TDP1 CPT: -10%; HT1080NT lethal: 5%

What do the screens show for `COc1ccccc1C(=O)Nc1ccc(C)cc1C(=O)c1ccccc1`?
HT1080 IDH1KD tx: 6%; IL1B secr inh: -7; TDP1 cell noCPT: -28%; DT40 TDP1 CPT: -11%; HT1080NT lethal: 18%

Results for C=CCn1c(=NC(=O)c2cccc(N3C(=O)CCC3=O)c2)sc2cccc(OC)c21 ?
HT1080 IDH1KD tx: -25%; IL1B secr inh: -99*; TDP1 cell noCPT: 15µM*; DT40 TDP1 CPT: 23µM*; HT1080NT lethal: 0%

Results for CCn1c(-c2ccccc2F)nc2cc(NC(C)=O)cc(C(=O)N3CCNC(=O)C3CC(=O)OC)c21 (stereo unspecified) ?
TDP1 cell noCPT: 0%; DT40 TDP1 CPT: 4%

How did Cc1ccc2nc(/N=C(\N)NC(=O)N3c4ccccc4Sc4ccccc43)nc(C)c2c1 do in these assays?
HT1080 IDH1KD tx: -2%; IL1B secr inh: 5; TDP1 cell noCPT: 9.2µM*; DT40 TDP1 CPT: inconclusive; HT1080NT lethal: 4%

How did CCOC(=O)C1(CC2CC2)CCN(C(=O)c2cc(C3CC3)nc3ccccc23)CC1 do in these assays?
HT1080 IDH1KD tx: -9%; IL1B secr inh: -84*; TDP1 cell noCPT: 23µM*; DT40 TDP1 CPT: inconclusive; HT1080NT lethal: -6%

What do the screens show for `CCOC(=O)c1[nH]c2ccccc2c1NC(=O)c1ccc(S(=O)(=O)N2CCCCC2)cc1`?
HT1080 IDH1KD tx: -13%; IL1B secr inh: 13; TDP1 cell noCPT: 23µM*; DT40 TDP1 CPT: inconclusive; HT1080NT lethal: -15%

How did CCOC(=O)C1(CC2CC2)CCN(C(=O)c2cccnc2C)CC1 do in these assays?
HT1080 IDH1KD tx: -3%; IL1B secr inh: 24; TDP1 cell noCPT: inconclusive; DT40 TDP1 CPT: -21%; HT1080NT lethal: -5%

What do the screens show for `COC(=O)c1c(C)oc2ccc(N(C(C)=O)S(=O)(=O)c3ccccc3)cc12`?
HT1080 IDH1KD tx: inconclusive; IL1B secr inh: -2; TDP1 cell noCPT: -105%; DT40 TDP1 CPT: 15µM*; HT1080NT lethal: -9%

How did NC(=O)c1ccccc1OCC(=O)c1ccc(Cl)cc1 do in these assays?
HT1080 IDH1KD tx: -1%; IL1B secr inh: -57*; TDP1 cell noCPT: inconclusive; DT40 TDP1 CPT: -32%; HT1080NT lethal: -1%

How did CCC(=O)Nc1ccccc1-c1nc2ccccc2n(CC(=O)Nc2ccccc2OC)c1=O do in these assays?
TDP1 cell noCPT: 5.8µM*; DT40 TDP1 CPT: 5.8µM*

Results for O=C(Nc1nnc(SCc2ccc(F)cc2)s1)c1cccnc1Cl ?
HT1080 IDH1KD tx: 0%; IL1B secr inh: 7; TDP1 cell noCPT: -18%; DT40 TDP1 CPT: 0%; HT1080NT lethal: -2%

How did CCC(CO)Oc1cc(NCc2ccc(O)cc2)c2ncn(C(C)C)c2c1 (stereo unspecified) do in these assays?
HT1080 IDH1KD tx: -6%; IL1B secr inh: -11; TDP1 cell noCPT: -15%; DT40 TDP1 CPT: inconclusive; HT1080NT lethal: -7%

What do the screens show for `Cc1nn(Cc2ccccc2Cl)c(C)c1NC(=O)c1noc2c1CCCCC2`?
HT1080 IDH1KD tx: 10µM*; IL1B secr inh: -4; TDP1 cell noCPT: inconclusive; DT40 TDP1 CPT: inconclusive; HT1080NT lethal: -7%

What do the screens show for `CCOC(=O)C(C)Sc1snnc1C` (stereo unspecified)?
HT1080 IDH1KD tx: 2%; IL1B secr inh: 1; TDP1 cell noCPT: -7%; DT40 TDP1 CPT: -17%; HT1080NT lethal: 14%

Results for N#Cc1ccccc1NC(=O)C(=O)NCC(c1cccnc1)N1CCc2ccccc21 (stereo unspecified) ?
TDP1 cell noCPT: 16µM*; DT40 TDP1 CPT: 21µM*

Results for CN(C)c1oc(-c2ccc(Cl)cc2)nc1S(=O)(=O)c1ccccc1 ?
HT1080 IDH1KD tx: 0%; IL1B secr inh: 12; TDP1 cell noCPT: 12%; DT40 TDP1 CPT: -2%; HT1080NT lethal: 3%

Results for COc1ccc(CC(=O)Nc2cccc(S(=O)(=O)N3CCOCC3)c2)cc1OC ?
HT1080 IDH1KD tx: -15%; IL1B secr inh: -14; TDP1 cell noCPT: inconclusive; DT40 TDP1 CPT: inconclusive; HT1080NT lethal: -14%

Results for O=C(NCCC1CCCCN1S(=O)(=O)c1cccs1)C(=O)NCc1ccccc1 (stereo unspecified) ?
HT1080 IDH1KD tx: -16%; IL1B secr inh: 0; TDP1 cell noCPT: 21µM*; DT40 TDP1 CPT: 15µM*; HT1080NT lethal: -22%

Results for CCOc1cc(C(=O)N2CCC(CC3CC(c4cccc(Br)c4)=NO3)(C(=O)NCC3CCCCC3)CC2)cc(OCC)c1OCC (stereo unspecified) ?
HT1080 IDH1KD tx: 1%; IL1B secr inh: inconclusive; TDP1 cell noCPT: 21µM*; DT40 TDP1 CPT: inconclusive; HT1080NT lethal: 1%

What do the screens show for `Cc1cc(NC(=O)CN(C)CC(=O)Nc2ccc(Cl)cc2)no1`?
HT1080 IDH1KD tx: -14%; IL1B secr inh: 19; TDP1 cell noCPT: inconclusive; DT40 TDP1 CPT: inconclusive; HT1080NT lethal: -4%

What do the screens show for `Cc1nn(Cc2ccc(Cl)cc2)c(C)c1NC(=O)c1noc2c1CCc1ccccc1-2`?
HT1080 IDH1KD tx: -22%; IL1B secr inh: 0; TDP1 cell noCPT: 13µM*; DT40 TDP1 CPT: 13µM*; HT1080NT lethal: -18%

What do the screens show for `Cc1ccc(NC(=O)CS(=O)CC(=O)Nc2ccc(N3CCOCC3)cc2)cc1Cl` (stereo unspecified)?
HT1080 IDH1KD tx: -25%; IL1B secr inh: -7; TDP1 cell noCPT: 29µM*; DT40 TDP1 CPT: 21µM*; HT1080NT lethal: inconclusive

Results for O=C(Nc1cccc(C(=O)OCc2cc(=O)n3c4c(sc3n2)CCCC4)c1)c1ccccc1 ?
TDP1 cell noCPT: 16µM*; DT40 TDP1 CPT: inconclusive

Results for COc1ccc(Nc2nnc(-c3ccccc3)c3ccccc23)cc1C(=O)N1CCCCC1 ?
HT1080 IDH1KD tx: -19%; IL1B secr inh: -14; TDP1 cell noCPT: -22%; DT40 TDP1 CPT: -26%; HT1080NT lethal: -5%

How did C=CCn1c(=NC(=O)c2ccco2)sc2cc(C(=O)OC)ccc21 do in these assays?
HT1080 IDH1KD tx: -1%; IL1B secr inh: 3; TDP1 cell noCPT: inconclusive; DT40 TDP1 CPT: inconclusive; HT1080NT lethal: -9%

How did CCOC(=O)N1CCN(CC(=O)Nc2c(C(=O)OC)[nH]c3cc(C)ccc23)CC1 do in these assays?
HT1080 IDH1KD tx: 2%; IL1B secr inh: 33; TDP1 cell noCPT: inconclusive; DT40 TDP1 CPT: inconclusive; HT1080NT lethal: -2%

What do the screens show for `N#CC1=C(N)C2=CCCC[C@H]2[C@H](c2ccccc2)C1(C#N)C#N`?
HT1080 IDH1KD tx: inconclusive; IL1B secr inh: -56*; TDP1 cell noCPT: inconclusive; DT40 TDP1 CPT: inconclusive; HT1080NT lethal: inconclusive

What do the screens show for `COCC(C)n1c(SCC(=O)NNC(=O)c2ccc(F)cc2)nc2ccccc2c1=O` (stereo unspecified)?
HT1080 IDH1KD tx: 8%; IL1B secr inh: -16; TDP1 cell noCPT: -3%; DT40 TDP1 CPT: 7%; HT1080NT lethal: 8%
